# Records with an inconclusive call do not appear. A call without a number means that no potency is given here. The source made the active and inactive calls. Calls come from the whole dose curve; as a rule, active = well fitted curve in the direction sought with a large enough effect; inconclusive = small, poorly fitted or top-dose-only effect, or another doubt; inactive = no such curve, though single readings can be large; an effect the other way counts as inactive or inconclusive.
# Experiments:
# [1] = Quantitative High-Throughput drug screen in 47 multiple myeloma cell lines against the NCATS MIPE library collection: KMM1_JCRB cell viability assay (AID 1918960); note: nearly all actives have a fitted effect of over 30% in size
# Summary of the method: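 Luminescence from CellTiter-Glo, taken after 5 min at room temperature, reports cellular ATP as viability. Cells (500 per well) had been treated 48 h at 37 °C with MIPE 4.0 compounds, scaled between DMSO and medium-only controls.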
# [2] = Quantitative High-Throughput drug screen in 47 multiple myeloma cell lines against the NCATS MIPE library collection: JJN3_DSMZ cell viability assay (AID 1918966; note: nearly all actives have a fitted effect of over 50% in size; note: potency is the fitted concentration of half-maximal effect)
# Summary of the method: (§1)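 Relative luminescence from CellTiter-Glo served as the viability signal, referenced to DMSO-treated (100%) and cell-free medium (0%) controls. Treatment lasted 48 hours at 37C with 500 cells per well.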
# [3] = Quantitative High-Throughput drug screen in 47 multiple myeloma cell lines against the NCATS MIPE library collection: H1112_PLB cell viability assay (AID 1918967; note: nearly all actives have a fitted effect of over 30% in size; note: potency is the fitted concentration of half-maximal effect)
# Summary of the method: as §1
# [4] = Quantitative High-Throughput drug screen in 47 multiple myeloma cell lines against the NCATS MIPE library collection: Karpas25_ECACC cell viability assay (AID 1918968; note: nearly all actives have a fitted effect of over 35% in size; note: potency is the fitted concentration of half-maximal effect)
# Summary of the method: as §1
# [5] = Quantitative High-Throughput drug screen in 47 multiple myeloma cell lines against the NCATS MIPE library collection: KMS12PE_JCRB cell viability assay (AID 1918972); note: nearly all actives have a fitted effect of over 30% in size; note: potency is the fitted concentration of half-maximal effect
# Summary of the method: (§2)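 We plated 500 myeloma cells per well, pinned in MIPE 4.0 compounds, and incubated for 48 hours at 37C. ATP was then quantified with CellTiter-Glo, with DMSO and media-only wells defining 100% and 0%.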
# [6] = Quantitative High-Throughput drug screen in 47 multiple myeloma cell lines against the NCATS MIPE library collection: MOLP8_DSMZ cell viability assay (AID 1918977); note: nearly all actives have a fitted effect of over 45% in size; note: potency is the fitted concentration of half-maximal effect
# Summary of the method: (§3)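 Plated at 500 cells per well, myeloma lines received MIPE 4.0 compounds by pin tool. Following 48 h culture at 37 °C, CellTiter-Glo luminescence gave viability relative to DMSO and media-only controls.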
# [7] = Quantitative High-Throughput drug screen in 47 multiple myeloma cell lines against the NCATS MIPE library collection: OCIMY1_PLB cell viability assay (AID 1918979); note: nearly all actives have a fitted effect of over 35% in size; note: potency is the fitted concentration of half-maximal effect
# Summary of the method: as §3
# [8] = Quantitative High-Throughput drug screen in 47 multiple myeloma cell lines against the NCATS MIPE library collection: MM1R_ATCC cell viability assay (AID 1918981); note: nearly all actives have a fitted effect of over 35% in size; note: potency is the fitted concentration of half-maximal effect
# Summary of the method: as §3
# [9] = Quantitative High-Throughput drug screen in 47 multiple myeloma cell lines against the NCATS MIPE library collection: KMS27_JCRB cell viability assay (AID 1918970); note: nearly all actives have a fitted effect of over 30% in size; note: potency is the fitted concentration of half-maximal effect
# Summary of the method: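 CellTiter-Glo luminescence after 48 h drug exposure at 37 °C; 500 cells/well, 1536-well format, pin-tool compound addition; DMSO = 100%, media-only = 0% viability.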
# [10] = Quantitative High-Throughput drug screen in 47 multiple myeloma cell lines against the NCATS MIPE library collection: KMS12BM_JCRB cell viability assay (AID 1918971); note: nearly all actives have a fitted effect of over 35% in size; note: potency is the fitted concentration of half-maximal effect
# Summary of the method: (§4)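 Luminescent ATP measurement with CellTiter-Glo gives viability, scaled between DMSO-only wells (100%) and media-only wells (0%). Cells, 500 per well, faced library compounds for 48 hours at 37C.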
# [11] = Quantitative High-Throughput drug screen in 47 multiple myeloma cell lines against the NCATS MIPE library collection: NCIH929_DSMZ cell viability assay (AID 1918978); note: nearly all actives have a fitted effect of over 35% in size; note: potency is the fitted concentration of half-maximal effect
# Summary of the method: as §3
# [12] = Quantitative High-Throughput drug screen in 47 multiple myeloma cell lines against the NCATS MIPE library collection: MM1S_ATCC cell viability assay (AID 1918980); note: nearly all actives have a fitted effect of over 45% in size; note: potency is the fitted concentration of half-maximal effect
# Summary of the method: as §3
# [13] = Quantitative High-Throughput drug screen in 47 multiple myeloma cell lines against the NCATS MIPE library collection: Karpas417_ECACC cell viability assay (AID 1918961); details: Karpas417 myeloma viability, CellTiter-Glo ATP luminescence, 48 h; viability (% of DMSO): at 45.8 µM (top of the series); note: potency is the fitted concentration of half-maximal effect
# Summary of the method: as §2
# [14] = Quantitative High-Throughput drug screen in 47 multiple myeloma cell lines against the NCATS MIPE library collection: MMM1_PLB cell viability assay (AID 1918976); note: nearly all actives have a fitted effect of over 35% in size; note: potency is the fitted concentration of half-maximal effect
# Summary of the method: as §3
# [15] = Quantitative High-Throughput drug screen in 47 multiple myeloma cell lines against the NCATS MIPE library collection: INA6_PLB cell viability assay (AID 1918965; note: nearly all actives have a fitted effect of over 55% in size; note: potency is the fitted concentration of half-maximal effect)
# Summary of the method: as §2
# [16] = Quantitative High-Throughput drug screen in 47 multiple myeloma cell lines against the NCATS MIPE library collection: KMS26_JCRB cell viability assay (AID 1918975); note: nearly all actives have a fitted effect of over 45% in size; note: potency is the fitted concentration of half-maximal effect
# Summary of the method: as §4
# [17] = Quantitative High-Throughput drug screen in 47 multiple myeloma cell lines against the NCATS MIPE library collection: JIM1_ECACC cell viability assay (AID 1918964; note: potency is the fitted concentration of half-maximal effect)
# Summary of the method: as §1
# [18] = Quantitative High-Throughput drug screen in 47 multiple myeloma cell lines against the NCATS MIPE library collection: KMS20_JCRB cell viability assay (AID 1918973); note: nearly all actives have a fitted effect of over 45% in size; note: potency is the fitted concentration of half-maximal effect
# Summary of the method: as §1
# [19] = Quantitative High-Throughput drug screen in 47 multiple myeloma cell lines against the NCATS MIPE library collection: KHM11_PLB cell viability assay (AID 1918962); note: nearly all actives have a fitted effect of over 35% in size; note: potency is the fitted concentration of half-maximal effect
# Summary of the method: (§5)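 Primary qHTS used for cherry-picking: cells at 500/well, library compounds for 48 h (37C, 5% CO2), luminescent ATP assay.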
# [20] = Quantitative High-Throughput drug screen in 47 multiple myeloma cell lines against the NCATS MIPE library collection: JIM3_ECACC cell viability assay (AID 1918963; note: nearly all actives have a fitted effect of over 35% in size; note: potency is the fitted concentration of half-maximal effect)
# Summary of the method: as §5
compound,measurement,setting,value
C=C(c1ccc(C(=O)O)cc1)c1cc2c(cc1C)C(C)(C)CCC2(C)C,Potency,[1],inactive
same,Potency,[2],inactive
same,Potency,[3],inactive
same,Potency,[4],14.8 µM (active)
same,Potency,[5],inactive
same,Potency,[6],inactive
same,Potency,[7],inactive
same,Potency,[8],inactive
Cc1ncc([N+](=O)[O-])n1CC(C)O (configuration not stated),Potency,[1],inactive
same,Potency,[4],11.8 µM (active)
same,Potency,[9],inactive
same,Potency,[10],inactive
same,Potency,[5],inactive
same,Potency,[11],20.9 µM (active)
same,Potency,[12],14.8 µM (active)
same,Potency,[8],inactive
O=C(NC(Cc1cc(=O)[nH]c2ccccc12)C(=O)O)c1ccc(Cl)cc1 (configuration not stated),Potency,[13],inactive
same,Potency,[2],9.35 µM (active)
same,Potency,[3],inactive
same,Potency,[9],inactive
same,Potency,[10],inactive
same,Potency,[14],9.35 µM (active)
same,Potency,[6],inactive
same,Potency,[11],inactive
same,Potency,[7],inactive
same,Potency,[8],inactive
CC(=O)NC[C@H]1CN(c2ccc(N3CCOCC3)c(F)c2)C(=O)O1,Potency,[1],inactive
same,Potency,[15],inactive
same,Potency,[3],inactive
same,Potency,[5],inactive
same,Potency,[16],inactive
same,Potency,[14],4.69 µM (active)
same,Potency,[6],7.43 µM (active)
same,Potency,[7],inactive
same,Potency,[12],8.33 µM (active)
same,Potency,[8],inactive
O=C(NCCO[N+](=O)[O-])c1cccnc1,Potency,[1],inactive
same,Potency,[17],inactive
same,Potency,[2],inactive
same,Potency,[3],inactive
same,Potency,[14],inactive
same,Potency,[7],inactive
same,Potency,[12],4.69 µM (active)
CN(c1nccc(=O)[nH]1)C1CCN(c2nc3ccccc3n2Cc2ccc(F)cc2)CC1,Potency,[1],inactive
same,Potency,[15],23.5 µM (active)
same,Potency,[3],23.5 µM (active)
same,Potency,[4],11.8 µM (active)
same,Potency,[5],inactive
same,Potency,[18],6.62 µM (active)
same,Potency,[6],inactive
same,Potency,[7],inactive
same,Potency,[12],11.8 µM (active)
Nc1ccc(S(N)(=O)=O)cc1,Potency,[1],inactive
same,Potency,[15],inactive
same,Potency,[2],inactive
same,Potency,[3],inactive
same,Potency,[4],inactive
same,Potency,[9],inactive
same,Potency,[10],inactive
same,Potency,[5],inactive
same,Potency,[16],inactive
same,Potency,[6],inactive
same,Potency,[7],inactive
same,Potency,[12],inactive
same,Potency,[8],inactive
COc1cc2nc(N3CCN(C(=O)C4CCCO4)CC3)nc(N)c2cc1OC (configuration not stated),Potency,[19],inactive
same,Potency,[20],inactive
same,Potency,[15],inactive
same,Potency,[2],inactive
same,Potency,[3],inactive
same,Potency,[4],inactive
same,Potency,[5],16.6 µM (active)
same,Potency,[6],inactive
same,Potency,[11],inactive
same,Potency,[7],inactive
same,Potency,[12],inactive
same,Potency,[8],inactive
CC(=O)O[C@H]1C(=O)[C@@]2(C)C([C@H](OC(=O)c3ccccc3)[C@]3(O)C[C@H](OC(=O)[C@H](O)[C@@H](NC(=O)c4ccccc4)c4ccccc4)C(C)=C1C3(C)C)[C@]1(OC(C)=O)CO[C@@H]1C[C@@H]2O (some centres not stated),Potency,[19],inactive
same,Potency,[20],inactive
same,Potency,[4],inactive
same,Potency,[10],inactive
same,Potency,[18],inactive
same,Potency,[16],inactive
same,Potency,[14],14.8 µM (active)
same,Potency,[6],inactive
same,Potency,[11],inactive
same,Potency,[7],0.0187 µM (active)
same,Potency,[12],inactive
same,Potency,[8],inactive
Nc1nc(Cl)nc2c1ncn2[C@H]1C[C@H](O)[C@@H](CO)O1,Potency,[19],1.05 µM (active)
same,Potency,[20],0.526 µM (active)
same,Potency,[17],2.35 µM (active)
same,Potency,[15],0.935 µM (active)
same,Potency,[10],0.0833 µM (active)
same,Potency,[5],0.0372 µM (active)
same,Potency,[18],1.48 µM (active)
same,Potency,[14],4.69 µM (active)
same,Potency,[6],0.0833 µM (active)
same,Potency,[12],0.59 µM (active)
same,Potency,[8],0.264 µM (active)
Nc1nc(OCc2ccccc2)c2[nH]cnc2n1,Potency,[13],16.6 µM (active)
same,Potency,[19],inactive
same,Potency,[15],18.7 µM (active)
same,Potency,[3],inactive
same,Potency,[4],16.6 µM (active)
same,Potency,[9],14.8 µM (active)
same,Potency,[10],inactive
same,Potency,[12],14.8 µM (active)
same,Potency,[8],inactive
COC(=O)C1=C(C)NC(C)=C(C(=O)OCCCN2CCC(c3ccccc3)(c3ccccc3)CC2)C1c1cccc([N+](=O)[O-])c1 (configuration not stated),Potency,[19],inactive
same,Potency,[20],inactive
same,Potency,[3],inactive
same,Potency,[9],inactive
same,Potency,[5],inactive
same,Potency,[18],inactive
same,Potency,[6],inactive
same,Potency,[7],inactive
same,Potency,[8],20.9 µM (active)
CCCCc1ccc2nc(NC(=O)OC)[nH]c2c1,Potency,[15],0.001 µM (active)
same,Potency,[2],4.69 µM (active)
same,Potency,[4],0.0235 µM (active)
same,Potency,[10],0.0093 µM (active)
same,Potency,[5],0.0047 µM (active)
same,Potency,[16],1.48 µM (active)
same,Potency,[14],3.32 µM (active)
same,Potency,[8],0.059 µM (active)
CC(C)[N+]1(C)[C@@H]2CC[C@H]1CC(OC(=O)C(CO)c1ccccc1)C2 (some centres not stated),Potency,[20],inactive
same,Potency,[2],inactive
same,Potency,[3],inactive
same,Potency,[9],14.8 µM (active)
same,Potency,[5],16.6 µM (active)
same,Potency,[16],inactive
same,Potency,[6],inactive
same,Potency,[7],inactive
same,Potency,[12],inactive
same,Potency,[8],inactive
Cc1ccc(C(=O)c2cc(O)c(O)c([N+](=O)[O-])c2)cc1,Potency,[4],26.4 µM (active)
same,Potency,[5],18.7 µM (active)
same,Potency,[18],20.9 µM (active)
same,Potency,[7],inactive
same,Potency,[12],20.9 µM (active)
CN(C)C(=O)COC(=O)Cc1ccc(OC(=O)c2ccc(N=C(N)N)cc2)cc1,Potency,[19],0.662 µM (active)
same,Potency,[15],1.48 µM (active)
same,Potency,[3],14.8 µM (active)
same,Potency,[6],inactive
same,Potency,[7],inactive
same,Potency,[12],11.8 µM (active)

# Reference: PubChem BioAssay (NCATS)
